In all, about 2,500 compounds went through this assay and about 2,100 (84%) were called active.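 The calls were made as follows: active = toxic compounds, whose cell viability fell below 70% of untreated control cells; inactive = the rest.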 So high a share suggests a set chosen from earlier hits. Not all results are given here. Results with a measured potency or affinity are listed apart.
Assay: HEp-2 cell cytotoxicity, dose response, cytotoxicity control for RSV inhibitor project, HTS (AID 2410);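 also: cells exposed to compound for six days before readout; 100% = median signal of untreated cell control wells on each plate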
Settings: HEp-2 viability, luminescence, cytotoxicity counter-screen; series mostly up to 50 µM; viability: at the top concentration

SMILES | viability
Nc1ccc(Cl)c[n+]1Cc1cccc2cccnc12 | 90.8% (inactive)
N#C/C(=C\c1ccncc1)c1nc2c(s1)CCCC2 | 85.4% (inactive)
COc1ccc2ccc(=O)oc2c1 | 118% (inactive)
Cc1c(CC(=O)N2CCN(C(=O)C3COc4ccccc4O3)CC2)c(=O)oc2cc(O)cc(O)c12 (stereo unspecified) | 109% (inactive)
Cc1cc(S(=O)(=O)N2CCCC2)ccc1OCC(=O)Nc1ccccc1 | 111% (inactive)
CC(=O)c1ccc2c(ccc3ccccc32)c1 | 111% (inactive)
COCCCNC(=O)c1ccc(Cn2c(=O)c3ccccc3n(Cc3ccc(C)cc3)c2=O)cc1 | 84.2% (inactive)
CC(=O)c1c(C)nc(-c2ccc(Cl)cc2)nc1N=CN(C)C | 72.1% (inactive)
O=C1c2ccccc2C(Nc2cccnc2)N1Cc1ccc2c(c1)OCO2 (stereo unspecified) | 93.3% (inactive)
Cc1ccc2[nH]c(=O)c(COC(=O)c3ccccn3)cc2c1 | 87% (inactive)
COc1ccc(NC(=O)C2(c3ccc(NC(=O)c4ccc(OC)cc4)cc3)CCCC2)cc1 | 102% (inactive)
Nc1nnnn1/N=C/c1ccc(O)cc1 | 86.5% (inactive)
COCCn1c(-c2ccc(Cl)cc2Cl)nc2c(c(=O)c3ccccc3n2C)c1=O | 100% (inactive)
CCCCCC(=O)Nc1nc(C)c(-c2csc(Nc3cc(Cl)ccc3OC)n2)s1 | 92.3% (inactive)
O=C(NC(C(=O)N/N=C/c1cccnc1)c1n[nH]c(=O)c2ccccc12)c1ccccc1 (stereo unspecified) | 89.3% (inactive)
O=C(NCCSCc1c(F)cccc1Cl)Nc1ccccc1 | 82% (inactive)

SMILES | viability
Cc1nc2cc(Cl)c(Cl)cc2n1-c1ccccn1 | 79.3% (inactive)
Cc1ccc([N+](=O)[O-])cc1S(=O)(=O)Nc1cccc(-c2ccc(N3CCOCC3)nn2)c1 | 110% (inactive)
Cc1c(-c2nc(N)nc(Nc3ccc(F)cc3)n2)oc2ccccc12 | 74.9% (inactive)
COC(=O)c1ccc(Nc2nnc(-c3ccc(C)c(S(=O)(=O)NCC4CCCO4)c3)c3ccccc23)cc1 (stereo unspecified) | 84.7% (inactive)
O=C(CSc1nc2ccccc2c2nc3ccccc3n12)NCc1ccco1 | 71.2% (inactive)
CCCc1cc(-n2cnc3ccccc32)n2c(nc3ccccc32)c1C#N | 75.4% (inactive)
Cc1ccc2cc3cc(C(=O)N4CCCCCC4)oc3nc2c1 | 86.8% (inactive)
Cc1sc(=NC(=O)c2ccco2)n(C)c1-c1ccc(Cl)cc1 | 88.3% (inactive)
Cn1cc(C(N)=O)c2ccccc21 | 102% (inactive)
Cc1ccc(C)c(NC(=O)CSc2nc3c(oc4ccccc43)c(=O)n2-c2ccccc2)c1 | 76.1% (inactive)
O=C(Nc1ccon1)c1sc2cc(F)ccc2c1Cl | 94.7% (inactive)
Cc1ccc(/C=N\NC(=O)C2CN(S(=O)(=O)c3ccccc3)CCN2S(=O)(=O)c2ccccc2)cc1 (stereo unspecified) | 71% (inactive)
C/C(N)=C(/C#N)C(=O)CSc1cc(C)c2cc(C)cc(C)c2n1 | 85.6% (inactive)
C/C(N)=C(/C#N)C(=O)CSc1ncnc2ccccc12 | 98% (inactive)
COc1ccc(CN2C(=O)c3cccnc3C2Nc2ccc(OC)c(Cl)c2)cc1 (stereo unspecified) | 74.6% (inactive)
